According to PubChem BioAssay (EPA / NIEHS):
Activity calls are given as the source filed them. Rule for the calls: active = hit-call score of the fitted dose curve at least 0.9, where 1 is the maximum; inactive = score below 0.9.

Test: APR_HepG2_NuclearSize_24hr: Apredica 24-hour HepG2 Assay for Nuclear Size (AID 2282907)
Conditions: high-content imaging, actives raise or lower the signal
Procedure: APR_HepG2_24hr is a cell-based, multiplexed-readout assay that uses HepG2, a human liver cell line, with measurements taken at 24 hours after chemical dosing in a 384-well plate.APR_HepG2_NuclearSize_24hr is one of 10 assay component(s) measured or calculated from the APR_HepG2_24hr assay. It is designed to make measurements of cell phenotype, a form of morphology reporter, as detected with fluorescence intensity signals by HCS Fluorescent Imaging technology.Data from the assay component APR_HepG2_NuclearSize_24hr was analyzed into 1 assay endpoint. This assay endpoint, APR_HepG2_NuclearSize_24hr, was analyzed with bidirectional fitting relative to DMSO as the negative control and baseline of activity. Using a type of morphology reporter, measures of all nuclear dna for gain or loss-of-signal activity can be used to understand the signaling at the nuclear-level. Furthermore, this assay endpoint can be referred to as a primary readout, because this assay has produced multiple assay endpoints where this one serves a signaling function. To generalize the intended target to other relatable targets, this assay endpoint is annotated to the cell morphology intended target family, where the subfamily is organelle conformation.
Cells were treated with dimethyl sulfoxide (DMSO) as a solvent control at a final concentration of 0.5% v/v or with compounds in DMSO with a resulting final DMSO concentration of 0.5% v/v. Compound treatment was done at concentrations of 0.39, 0.78, 1.56, 3.12, 6.24, 12.5, 25, 50, 100, and 200 uM in duplicate on each plate. Cells were treated with compounds for 1, 24, or 72 hr. Carbonyl […] m-chloro-phenylhydrazone (CCCP) and taxol were used as positive controls for mitochondrial function and cytoskeletal stability, respectively; DMSO served as the negative control for this experiment. Cells were fixed by the direct addition of 50 uL formaldehyde in Hank's Balanced Salt Solution (HBSS) to a final concentration of 3.7%. After incubation in the fixation medium for 30 min at room temperature (293-298 K), cells were rinsed twice with HBSS and treated with cell permeabilization buffer (16 uL of 0.5% Triton X-100) for 10 min at room temperature (293-298 K) before labeling. For mitochondrial membrane potential and mitochondrial measurements, pre-fixed cells were incubated with 50 uL of MitoTracker Red CMXRos (Invitrogen) at a concentration of 250 nM for 30 min before fixation. In the remaining cases, post-fixed cells were labeled by incubation with a multiplexed mixture of primary antibodies in HBSS for 60 min at room temperature (293-298 K) to detect immunoreactivity of c-Jun (1:500), phospho-histone H3 (1:100), phospho-histone H2A.x (1:200), p53 (1:400), alpha-tubulin (1:200) and Hoechst 33342 (2 ug/mL). Cells were labeled for multiplexed imaging on two separate plates: a) Hoechst 33342, MitoTracker Red, phospho-histone H3, and alpha-tubulin, and b) Hoechst 33342, phospho-histone H2A.x, and c-Jun. A final rinse with HBSS (50 uL) was performed before analysis. The primary and secondary antibodies for the proteins were phospho-histone H3 (rabbit anti-phospho-histone H3 and FITC-donkey anti-rabbit IgG), phospho-histone H2A.x (mouse anti-phospho-histone H2A.x and FITC-donkey anti-mouse IgG), c-Jun (rabbit anti-phospho-c-Jun and Cy3-donkey anti-rabbit IgG), p53 (sheep anti-p53 and Cy5-donkey anti-sheep IgG), alpha-tubulin (mouse anti-alpha-tubulin and Cy5-donkey anti-mouse IgG). These antibodies are available as the CellCiphr HepG2 assay kit (Millipore).Digital images of each well were captured using a Cellomics ArrayScan VTI (Thermo Scientific Cellomics) (0.8 NA objective, 0.63x optical coupler, and XF-93 filter set) at 20x magnification. The images were acquired using the autofocus feature of the ArrayScan instrument, which entails the following steps. First, the camera focuses on channel 1 (Hoechst 33342), where nuclei are identified. Second, a Z offset of 1 um is used for capturing mitochondria (MitoTracker Red). […]

outcome, inactive:
Cc1ccc(C)c(O)c1
CNS(=O)(=O)c1cc(C(=O)N2CCC(CCN3C4CCC3CC(n3c(C)nc5ccccc53)C4)(c3cccc(F)c3)CC2)c(Cl)cc1F (stereo not given)
COC(=O)CC(=O)OC
CN(C)c1ccc(Cc2ccc(N(C)C)cc2)cc1
CCOc1cccc(-n2cc(C(=O)N3CCN(c4cc(C(=O)O)c5ccccc5c4)CC3)nc2-c2ccc(C)cc2)c1
CC/C(=C\C(=N/O)C(N)=O)C(C)[N+](=O)[O-] (stereo not given)
CCn1nc(Cc2ccccc2)cc1C1CCN(C[C@H]2C[C@H](N(C)[C@@H](C(=O)O)C(C)C)C[C@@H]2c2cccc(F)c2)CC1
COc1ccc(-n2nc(C(F)F)cc2-c2ccc(S(C)=O)cc2)cc1 (stereo not given)
CCOC(=O)COc1ccc2c(c1)CC(NCC(O)c1cccc(Cl)c1)CC2 (stereo not given)
CCOC(=O)c1ccc(C2CCC(NC[C@H](O)COc3ccc(O)c(NS(C)(=O)=O)c3)CC2)cc1 (stereo not given in full)
O=C1CCCCCN1
COc1ccc2sc(C(=O)Nc3nnn[nH]3)c(OC(C)C)c2c1
CCCCCCc1ccc(O)cc1O
CC(O)CN(CCN(CC(C)O)CC(C)O)CC(C)O (stereo not given)
Cc1ccc(S(=O)(=O)O)cc1C
CC(C)(O)c1coc(S(=O)(=O)NC(=O)Nc2c3c(cc4c2CCC4)CCC3)c1
CCCCCCCCCCCCCCCO
Cn1c(=O)cc(Oc2ccc(F)cc2F)c2cnc(NCC(C)(C)O)nc21
O=C(OC[C@H]1O[C@@H](OC(=O)c2cc(O)c(O)c(OC(=O)c3cc(O)c(O)c(O)c3)c2)[C@H](OC(=O)c2cc(O)c(O)c(OC(=O)c3cc(O)c(O)c(O)c3)c2)[C@@H](OC(=O)c2cc(O)c(O)c(OC(=O)c3cc(O)c(O)c(O)c3)c2)[C@@H]1OC(=O)c1cc(O)c(O)c(OC(=O)c2cc(O)c(O)c(O)c2)c1)c1cc(O)c(O)c(OC(=O)c2cc(O)c(O)c(O)c2)c1
CC(C)=CCC/C(C)=C/CO
CC(C)CCCCCCOC(=O)c1ccc(C(=O)OCCCCCCC(C)C)c(C(=O)OCCCCCCC(C)C)c1
O=c1[nH]c2ccc(S(=O)CCN3CCC(Cc4ccc(F)cc4)CC3)cc2o1 (stereo not given)
CCOC(=O)CC(CC(=O)OCC)(OC(C)=O)C(=O)OCC
CCCCC(CC)COC(=O)c1ccc(C(=O)OCC(CC)CCCC)cc1 (stereo not given)
CCOCCO
CCOCCOCCOCCO
CCCC(=O)OCC
CC(C)=CCC/C(C)=C\CO
CCCCCCCCO
CCc1cc(SCc2sc(-c3ccc(C(F)(F)F)cc3)nc2CN2CCN(c3ccc(OC)cc3)CC2)ccc1OCC(=O)O
COCCOCCOCCOC
Oc1ccc2c(c1)-c1ccccc1C2
O=C(CCCCCCCCc1cccnc1)N1CCC(C=C(c2ccccc2)c2ccccc2)CC1
CC(=O)c1ccc2c(c1)[C@H](NC(=O)c1ccc(F)cc1)[C@@H](O)C(C)(C)O2
NC(=O)NO
CC(C)CCO
COC(=O)c1c(Cl)c(Cl)c(C(=O)OC)c(Cl)c1Cl
Nc1ccc(Nc2ccccc2)cc1
C[C@](N)(Cc1ccc(O)c(O)c1)C(=O)O

AC50, active:
COc1cccc(-c2ccc(/C=C\CN3CCCCCC3)cc2Cl)c1 59.5 µM
